# According to publication PMC7862700, “An all-to-all approach to the identification of sequence-specific readers for epigenetic DNA modifications on cytosine”:
# Tests used:
# Experiment in all cases: DAPPL (digital affinity profiling via proximity ligation, sequencing); 10 mM Tris-HCl pH 7.5, 50 mM NaCl, 1 mM DTT, 4% glycerol, room temperature, 30 min; GST-TFs on glutathione beads, 16-mer random dsDNA library, 0.1% formaldehyde crosslink after washing; high values mean tight binding
# Conditions in all cases: protein: recombinant; tags: N-terminal GST; dsDNA, one strand shown
# ETV3L = molecular target: T1, ETV3L (Homo sapiens, UniProt Q6ZN32 1-361)
# T1 sequence: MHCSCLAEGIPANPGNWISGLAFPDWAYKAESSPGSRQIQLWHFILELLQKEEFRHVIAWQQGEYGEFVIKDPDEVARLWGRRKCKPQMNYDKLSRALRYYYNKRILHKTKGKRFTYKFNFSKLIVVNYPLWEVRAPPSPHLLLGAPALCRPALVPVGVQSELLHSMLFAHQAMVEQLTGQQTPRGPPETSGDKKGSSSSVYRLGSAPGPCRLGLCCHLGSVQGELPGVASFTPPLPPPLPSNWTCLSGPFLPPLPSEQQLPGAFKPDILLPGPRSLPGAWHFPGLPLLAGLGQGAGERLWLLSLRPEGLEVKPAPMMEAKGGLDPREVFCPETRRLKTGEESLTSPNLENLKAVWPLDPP
# Summary of the method: (§1)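 Binding signal is given per hexamer as its read frequency for a factor divided by its frequency in the tag-only sample. GST-fused human transcription factors were expressed in yeast, captured on glutathione beads, barcoded with DNA and pooled with that sample, then incubated with 200 nmole of a 16-mer random double-stranded DNA library in Tris/NaCl/DTT/glycerol buffer for 30 min at room temperature. The pools were then washed, crosslinked, proximity-ligated, amplified by PCR and sequenced on an Illumina NextSeq500.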
# ETS2 = molecular target: T2, ETS2 (Homo sapiens, UniProt P15036 1-469)
# T2 sequence: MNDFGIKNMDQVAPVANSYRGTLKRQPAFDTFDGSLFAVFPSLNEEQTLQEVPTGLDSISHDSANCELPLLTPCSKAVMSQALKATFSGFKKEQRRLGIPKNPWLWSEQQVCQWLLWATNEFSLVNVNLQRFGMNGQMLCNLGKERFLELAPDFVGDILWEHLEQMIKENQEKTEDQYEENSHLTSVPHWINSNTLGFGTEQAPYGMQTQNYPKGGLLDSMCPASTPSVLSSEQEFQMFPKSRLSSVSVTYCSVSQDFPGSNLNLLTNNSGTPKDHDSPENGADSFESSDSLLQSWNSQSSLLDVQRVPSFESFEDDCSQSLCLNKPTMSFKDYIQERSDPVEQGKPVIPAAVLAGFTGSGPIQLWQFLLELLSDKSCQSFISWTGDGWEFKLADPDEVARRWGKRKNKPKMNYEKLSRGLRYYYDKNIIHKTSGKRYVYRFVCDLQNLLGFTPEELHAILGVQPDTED
# Summary of the method: as §1
# SPDEF = molecular target: T3, SPDEF (Homo sapiens, UniProt O95238 1-335)
# T3 sequence: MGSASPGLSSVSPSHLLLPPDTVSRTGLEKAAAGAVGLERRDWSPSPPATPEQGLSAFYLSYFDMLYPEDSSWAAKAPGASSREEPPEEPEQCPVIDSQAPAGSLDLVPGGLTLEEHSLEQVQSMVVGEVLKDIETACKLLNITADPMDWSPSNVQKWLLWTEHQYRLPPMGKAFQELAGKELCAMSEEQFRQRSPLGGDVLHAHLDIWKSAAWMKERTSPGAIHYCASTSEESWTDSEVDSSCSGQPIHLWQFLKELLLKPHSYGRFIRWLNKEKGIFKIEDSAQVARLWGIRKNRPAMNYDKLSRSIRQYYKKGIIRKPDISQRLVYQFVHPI
# Summary of the method: as §1
# ETV7 = molecular target: T4, ETV7 (Homo sapiens, UniProt Q9Y603 1-341)
# T4 sequence: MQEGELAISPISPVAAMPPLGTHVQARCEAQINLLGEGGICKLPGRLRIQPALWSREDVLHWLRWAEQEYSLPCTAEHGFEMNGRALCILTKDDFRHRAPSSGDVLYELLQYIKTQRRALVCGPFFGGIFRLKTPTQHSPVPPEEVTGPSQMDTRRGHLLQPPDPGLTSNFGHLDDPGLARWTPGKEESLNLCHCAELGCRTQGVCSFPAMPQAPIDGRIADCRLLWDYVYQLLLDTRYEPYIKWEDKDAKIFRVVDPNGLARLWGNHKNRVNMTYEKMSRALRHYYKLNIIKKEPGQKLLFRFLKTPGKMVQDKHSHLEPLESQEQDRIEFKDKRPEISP
# Summary of the method: as §1
# ELF5 = molecular target: T5, ELF5 (Homo sapiens, UniProt Q9UKW6-2 1-255)
# T5 sequence: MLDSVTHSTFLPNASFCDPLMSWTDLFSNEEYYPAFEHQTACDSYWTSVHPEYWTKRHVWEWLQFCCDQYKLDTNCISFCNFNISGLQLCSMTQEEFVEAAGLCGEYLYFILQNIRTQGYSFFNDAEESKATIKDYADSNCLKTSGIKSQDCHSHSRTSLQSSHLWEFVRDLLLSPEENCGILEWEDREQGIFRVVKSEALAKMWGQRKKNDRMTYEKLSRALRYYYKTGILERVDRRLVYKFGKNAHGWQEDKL
# Summary of the method: as §1
# ETV3 = molecular target: T6, ETV3 (Homo sapiens, UniProt P41162-2 1-143)
# T6 sequence: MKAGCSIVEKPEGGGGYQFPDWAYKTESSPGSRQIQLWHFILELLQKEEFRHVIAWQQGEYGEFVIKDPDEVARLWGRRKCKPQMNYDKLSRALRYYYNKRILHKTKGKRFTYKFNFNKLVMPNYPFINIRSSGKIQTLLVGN
# Summary of the method: as §1
# ETV6 = ETV6 (Homo sapiens, UniProt P41212 1-452)
# Summary of the method: as §1
# ERF = molecular target: T7, ERF (Homo sapiens, UniProt P50548 1-548)
# T7 sequence: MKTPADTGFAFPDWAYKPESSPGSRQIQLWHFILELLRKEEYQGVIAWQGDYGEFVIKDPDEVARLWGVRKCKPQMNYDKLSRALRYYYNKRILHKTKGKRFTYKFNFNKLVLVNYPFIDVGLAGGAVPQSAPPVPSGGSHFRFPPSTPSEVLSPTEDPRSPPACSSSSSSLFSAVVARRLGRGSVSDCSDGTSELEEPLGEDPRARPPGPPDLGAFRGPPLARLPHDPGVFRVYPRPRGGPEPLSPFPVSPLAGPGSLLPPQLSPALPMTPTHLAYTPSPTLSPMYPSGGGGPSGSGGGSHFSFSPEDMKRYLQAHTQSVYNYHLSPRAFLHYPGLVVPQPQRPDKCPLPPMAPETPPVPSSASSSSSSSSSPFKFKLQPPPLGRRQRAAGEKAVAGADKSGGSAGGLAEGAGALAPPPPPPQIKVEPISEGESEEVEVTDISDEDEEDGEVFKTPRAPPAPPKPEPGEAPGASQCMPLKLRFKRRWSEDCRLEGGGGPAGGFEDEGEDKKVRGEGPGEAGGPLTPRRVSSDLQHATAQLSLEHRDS
# Summary of the method: as §1
# ETV6, sequence (P41212 whole entry): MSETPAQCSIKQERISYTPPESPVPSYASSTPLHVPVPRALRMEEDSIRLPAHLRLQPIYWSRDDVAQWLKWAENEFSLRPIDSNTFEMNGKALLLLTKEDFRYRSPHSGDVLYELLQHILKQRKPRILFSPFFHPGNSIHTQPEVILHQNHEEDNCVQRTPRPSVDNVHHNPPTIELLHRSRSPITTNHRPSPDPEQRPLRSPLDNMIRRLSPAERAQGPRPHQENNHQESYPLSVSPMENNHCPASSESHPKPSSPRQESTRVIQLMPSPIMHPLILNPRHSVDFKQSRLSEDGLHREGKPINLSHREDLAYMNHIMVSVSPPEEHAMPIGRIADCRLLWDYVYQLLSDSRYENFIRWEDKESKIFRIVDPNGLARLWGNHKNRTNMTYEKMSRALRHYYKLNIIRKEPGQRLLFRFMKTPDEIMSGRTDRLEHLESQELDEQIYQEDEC
Sequence,binding signal (ETV3L),binding signal (ETS2),binding signal (SPDEF),binding signal (ETV7),binding signal (ELF5),binding signal (ETV3),binding signal (ETV6),binding signal (ERF)
GAATAT,"1.05 fold enrichment (6-mer frequency, TF over GST control)","1.05 fold enrichment (6-mer frequency, TF over GST control)","1.02 fold enrichment (6-mer frequency, TF over GST control)","1.1 fold enrichment (6-mer frequency, TF over GST control)","1.12 fold enrichment (6-mer frequency, TF over GST control)","1.12 fold enrichment (6-mer frequency, TF over GST control)","1.07 fold enrichment (6-mer frequency, TF over GST control)",–
AGCATC,"1.02 fold enrichment (6-mer frequency, TF over GST control)","1.09 fold enrichment (6-mer frequency, TF over GST control)","1.27 fold enrichment (6-mer frequency, TF over GST control)",–,"1.08 fold enrichment (6-mer frequency, TF over GST control)","1.07 fold enrichment (6-mer frequency, TF over GST control)","1.03 fold enrichment (6-mer frequency, TF over GST control)",–
ATCCAA,"1.2 fold enrichment (6-mer frequency, TF over GST control)","1.18 fold enrichment (6-mer frequency, TF over GST control)","1.22 fold enrichment (6-mer frequency, TF over GST control)","1.19 fold enrichment (6-mer frequency, TF over GST control)","1.11 fold enrichment (6-mer frequency, TF over GST control)","1.11 fold enrichment (6-mer frequency, TF over GST control)","1.11 fold enrichment (6-mer frequency, TF over GST control)",–
TGGATT,"1.05 fold enrichment (6-mer frequency, TF over GST control)","1.03 fold enrichment (6-mer frequency, TF over GST control)",–,"1.04 fold enrichment (6-mer frequency, TF over GST control)",–,–,"1.02 fold enrichment (6-mer frequency, TF over GST control)",–
AAATCG,"1.09 fold enrichment (6-mer frequency, TF over GST control)",–,–,"1.08 fold enrichment (6-mer frequency, TF over GST control)",–,"1.03 fold enrichment (6-mer frequency, TF over GST control)","1.05 fold enrichment (6-mer frequency, TF over GST control)",–
AAGGCT,"1.02 fold enrichment (6-mer frequency, TF over GST control)",–,"1.04 fold enrichment (6-mer frequency, TF over GST control)","1.06 fold enrichment (6-mer frequency, TF over GST control)","1.06 fold enrichment (6-mer frequency, TF over GST control)","1.04 fold enrichment (6-mer frequency, TF over GST control)","1.02 fold enrichment (6-mer frequency, TF over GST control)",–
CCTGGG,"1.22 fold enrichment (6-mer frequency, TF over GST control)","1.14 fold enrichment (6-mer frequency, TF over GST control)","1.11 fold enrichment (6-mer frequency, TF over GST control)","1.39 fold enrichment (6-mer frequency, TF over GST control)","1.17 fold enrichment (6-mer frequency, TF over GST control)","1.08 fold enrichment (6-mer frequency, TF over GST control)","1.1 fold enrichment (6-mer frequency, TF over GST control)",–
CACGCG,"1.22 fold enrichment (6-mer frequency, TF over GST control)","1.13 fold enrichment (6-mer frequency, TF over GST control)","1.23 fold enrichment (6-mer frequency, TF over GST control)","1.13 fold enrichment (6-mer frequency, TF over GST control)","1.17 fold enrichment (6-mer frequency, TF over GST control)","1.09 fold enrichment (6-mer frequency, TF over GST control)","1.18 fold enrichment (6-mer frequency, TF over GST control)",–
ATAGGT,"1.05 fold enrichment (6-mer frequency, TF over GST control)",–,"1.05 fold enrichment (6-mer frequency, TF over GST control)","1.17 fold enrichment (6-mer frequency, TF over GST control)",–,"1.06 fold enrichment (6-mer frequency, TF over GST control)",–,–
AACGTT,"1.11 fold enrichment (6-mer frequency, TF over GST control)","1.17 fold enrichment (6-mer frequency, TF over GST control)","1.12 fold enrichment (6-mer frequency, TF over GST control)","1.1 fold enrichment (6-mer frequency, TF over GST control)","1.16 fold enrichment (6-mer frequency, TF over GST control)","1.11 fold enrichment (6-mer frequency, TF over GST control)","1.19 fold enrichment (6-mer frequency, TF over GST control)",–
AAAGCC,–,–,–,–,–,"1.05 fold enrichment (6-mer frequency, TF over GST control)","1.01 fold enrichment (6-mer frequency, TF over GST control)","1.01 fold enrichment (6-mer frequency, TF over GST control)"
CATAAA,"1.06 fold enrichment (6-mer frequency, TF over GST control)",–,–,–,–,–,–,–
GTATCA,"1.09 fold enrichment (6-mer frequency, TF over GST control)","1.05 fold enrichment (6-mer frequency, TF over GST control)","1.08 fold enrichment (6-mer frequency, TF over GST control)","1.04 fold enrichment (6-mer frequency, TF over GST control)","1.03 fold enrichment (6-mer frequency, TF over GST control)","1.09 fold enrichment (6-mer frequency, TF over GST control)","1.01 fold enrichment (6-mer frequency, TF over GST control)",–
GCAATG,–,–,–,"1.14 fold enrichment (6-mer frequency, TF over GST control)",–,"1.03 fold enrichment (6-mer frequency, TF over GST control)","1.12 fold enrichment (6-mer frequency, TF over GST control)","1.02 fold enrichment (6-mer frequency, TF over GST control)"
CAAGGT,"1.12 fold enrichment (6-mer frequency, TF over GST control)","1.11 fold enrichment (6-mer frequency, TF over GST control)","1.03 fold enrichment (6-mer frequency, TF over GST control)","1.1 fold enrichment (6-mer frequency, TF over GST control)",–,"1.02 fold enrichment (6-mer frequency, TF over GST control)","1.01 fold enrichment (6-mer frequency, TF over GST control)",–
TCATGA,"1.03 fold enrichment (6-mer frequency, TF over GST control)","1.04 fold enrichment (6-mer frequency, TF over GST control)",–,"1 fold enrichment (6-mer frequency, TF over GST control)","1.05 fold enrichment (6-mer frequency, TF over GST control)","1.06 fold enrichment (6-mer frequency, TF over GST control)",–,–
TCATAA,"1 fold enrichment (6-mer frequency, TF over GST control)","1.01 fold enrichment (6-mer frequency, TF over GST control)","1.01 fold enrichment (6-mer frequency, TF over GST control)",–,"1.02 fold enrichment (6-mer frequency, TF over GST control)",–,–,–
TCAACG,"1.07 fold enrichment (6-mer frequency, TF over GST control)","1.13 fold enrichment (6-mer frequency, TF over GST control)","1.05 fold enrichment (6-mer frequency, TF over GST control)","1 fold enrichment (6-mer frequency, TF over GST control)",–,"1.14 fold enrichment (6-mer frequency, TF over GST control)",–,–
